From PubChem BioAssay AID1159580 (chemical genetic matrix, 2015)
Screen size: about 5,500 compounds; about 2,000 (36%) were called active. Another 18% or so got no clear call; they are omitted. Cut-off read from the data, not from the text of the source: active = normalized growth mostly below about 0.91 (no sharp cut-off); inconclusive = no clear call, values can overlap the other calls; inactive = mostly above about 0.92. The list shows a part of the results.

Assay: chemical genetic growth profiling, strain panel (AID 1159580);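 note: tested at 20 µM; growth read once vehicle control cultures reached saturation at 30 °C; 1 = growth at the plate median or of vehicle wells; lower values mean less growth of the strain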
Settings: growth OD

Measured: normalized growth

CC(=O)NC1SCCC1=O (stereo not drawn)
inactive: S. cerevisiae deletion strains, locus YAL021C, strain ccr4, stronger effect = lower value 1.01 | S. cerevisiae deletion strains, locus YAL026C, strain drs2, stronger effect = lower value 0.983 | S. cerevisiae deletion strains, locus YAL030W, strain snc1, stronger effect = lower value 0.975 | S. cerevisiae deletion strains, locus YBL061C, strain skt5, stronger effect = lower value 0.985 | S. cerevisiae deletion strains, locus YBR009C, strain hhf1, stronger effect = lower value 0.971 | S. cerevisiae deletion strains, locus YBR021W, strain FUR4, stronger effect = lower value 1.02 | S. cerevisiae deletion strains, locus YBR023C, strain chs3, stronger effect = lower value 0.977 | S. cerevisiae deletion strains, locus YBR171W, strain sec66, stronger effect = lower value 0.998 | S. cerevisiae deletion strains, locus YBR229C, strain ROT2, stronger effect = lower value 1.01 | S. cerevisiae deletion strains, locus YBR231C, strain swc5, stronger effect = lower value 0.996 | S. cerevisiae deletion strains, locus YBR279W, strain paf1, stronger effect = lower value 0.99 | S. cerevisiae deletion strains, locus YCL011C, strain gbp2, stronger effect = lower value 0.974 | S. cerevisiae deletion strains, locus YCL016C, strain dcc1, stronger effect = lower value 0.99 | S. cerevisiae deletion strains, locus YCL029C, strain bik1, stronger effect = lower value 1.02 | S. cerevisiae deletion strains, locus YCL061C, strain MRC1, stronger effect = lower value 1 | S. cerevisiae deletion strains, locus YCL069W, strain vba3, stronger effect = lower value 0.981 | S. cerevisiae deletion strains, locus YCR088W, strain abp1, stronger effect = lower value 0.984 | S. cerevisiae deletion strains, locus YDL005C, strain med2, stronger effect = lower value 1.01 | S. cerevisiae deletion strains, locus YDL035C, strain GPR1, stronger effect = lower value 1.03 | S. cerevisiae deletion strains, locus YDL040C, strain nat1, stronger effect = lower value 0.992 | S. cerevisiae deletion strains, locus YDL074C, strain BRE1, stronger effect = lower value 0.994 | S. cerevisiae deletion strains, locus YDL101C, strain DUN1, stronger effect = lower value 1.01 | S. cerevisiae deletion strains, locus YDL134C, strain PPH21, stronger effect = lower value 1.03 | S. cerevisiae deletion strains, locus YDL185W, strain tfp1, stronger effect = lower value 1.01 | S. cerevisiae deletion strains, locus YDL192W, strain arf1, stronger effect = lower value 1.01 | S. cerevisiae deletion strains, locus YDR001C, strain nth1, stronger effect = lower value 0.986 | S. cerevisiae deletion strains, locus YDR069C, strain doa4, stronger effect = lower value 0.977 | S. cerevisiae deletion strains, locus YDR101C, strain arx1, stronger effect = lower value 0.982 | S. cerevisiae deletion strains, locus YDR137W, strain rgp1, stronger effect = lower value 1.01 | S. cerevisiae deletion strains, locus YDR159W, strain sac3, stronger effect = lower value 0.945 | S. cerevisiae deletion strains, locus YDR162C, strain NBP2, stronger effect = lower value 1.02 | S. cerevisiae deletion strains, locus YDR195W, strain ref2 0.97 | S. cerevisiae deletion strains, locus YDR297W, strain sur2, stronger effect = lower value 0.985 | S. cerevisiae deletion strains, locus YDR318W, strain mcm21, stronger effect = lower value 1.02 | S. cerevisiae deletion strains, locus YDR334W, strain swr1, stronger effect = lower value 0.982 | S. cerevisiae deletion strains, locus YDR335W, strain msn5, stronger effect = lower value 0.99 | S. cerevisiae deletion strains, locus YDR388W, stronger effect = lower value 1.02 | S. cerevisiae deletion strains, locus YDR392W, strain spt3, stronger effect = lower value 0.889 | S. cerevisiae deletion strains, locus YDR502C, strain sam2, stronger effect = lower value 0.999 | S. cerevisiae deletion strains, locus YEL003W, strain gim4, stronger effect = lower value 0.976 | S. cerevisiae deletion strains, locus YEL037C, strain rad23, stronger effect = lower value 0.975 | S. cerevisiae deletion strains, locus YEL061C, strain CIN8 (second series), stronger effect = lower value 0.981 | S. cerevisiae deletion strains, locus YEL061C, strain CIN8, stronger effect = lower value 1 | S. cerevisiae deletion strains, locus YER015W, strain faa2, stronger effect = lower value 1.01 | S. cerevisiae deletion strains, locus YER016W, strain bim1, stronger effect = lower value 0.982 | S. cerevisiae deletion strains, locus YER110C, stronger effect = lower value 1.02 | S. cerevisiae deletion strains, locus YER111C, strain swi4, stronger effect = lower value 0.977 | S. cerevisiae deletion strains, locus YER155C, strain BEM2 (second series), stronger effect = lower value 0.958 | S. cerevisiae deletion strains, locus YER155C, strain BEM2, stronger effect = lower value 1.01 | S. cerevisiae deletion strains, locus YER167W, strain BCK2, stronger effect = lower value 1.02 | S. cerevisiae deletion strains, locus YFR010W, strain ubp6, stronger effect = lower value 0.983 | S. cerevisiae deletion strains, locus YGL078C, strain dbp3, stronger effect = lower value 1 | S. cerevisiae deletion strains, locus YGL086W, strain mad1, stronger effect = lower value 0.999 | S. cerevisiae deletion strains, locus YGL167C, strain pmr1, stronger effect = lower value 0.977 | S. cerevisiae deletion strains, locus YGL173C, strain kem1, stronger effect = lower value 0.974 | S. cerevisiae deletion strains, locus YGL227W, strain vid30, stronger effect = lower value 0.986 | S. cerevisiae deletion strains, locus YGL240W, strain doc1, stronger effect = lower value 0.988 | S. cerevisiae deletion strains, locus YGL248W, strain PDE1, stronger effect = lower value 0.999 | S. cerevisiae deletion strains, locus YGL253W, strain hxk2, stronger effect = lower value 0.989 | S. cerevisiae deletion strains, locus YGR135W, strain pre9, stronger effect = lower value 1.05 | S. cerevisiae deletion strains, locus YGR252W, strain gcn5, stronger effect = lower value 1 | S. cerevisiae deletion strains, locus YHR013C, strain ard1, stronger effect = lower value 0.943 | S. cerevisiae deletion strains, locus YHR027C, strain rpn1, stronger effect = lower value 1 | S. cerevisiae deletion strains, locus YHR030C, strain SLT2, stronger effect = lower value 1 | S. cerevisiae deletion strains, locus YHR079C, strain IRE1 (second series), stronger effect = lower value 1 | S. cerevisiae deletion strains, locus YHR094C, strain hxt1, stronger effect = lower value 1.02 | S. cerevisiae deletion strains, locus YHR129C, strain ARP1, stronger effect = lower value 1.01 | S. cerevisiae deletion strains, locus YHR142W, strain chs7, stronger effect = lower value 1.02 | S. cerevisiae deletion strains, locus YHR200W, strain rpn10, stronger effect = lower value 1.02 | S. cerevisiae deletion strains, locus YIL066C, strain RNR3, stronger effect = lower value 0.998 | S. cerevisiae deletion strains, locus YIL073C, strain SPO22, stronger effect = lower value 1.04 | S. cerevisiae deletion strains, locus YIL125W, strain kgd1, stronger effect = lower value 1.01 | S. cerevisiae deletion strains, locus YIR030C, strain dcg1, stronger effect = lower value 1.01 | S. cerevisiae deletion strains, locus YJL092W, strain hpr5, stronger effect = lower value 0.995 | S. cerevisiae deletion strains, locus YJL095W, strain BCK1 (second series), stronger effect = lower value 1 | S. cerevisiae deletion strains, locus YJL095W, strain BCK1, stronger effect = lower value 0.994 | S. cerevisiae deletion strains, locus YJL115W, strain asf1, stronger effect = lower value 0.979 | S. cerevisiae deletion strains, locus YJL129C, strain trk1, stronger effect = lower value 1 | S. cerevisiae deletion strains, locus YJL134W, strain LCB3, stronger effect = lower value 1.01 | S. cerevisiae deletion strains, locus YJL154C, strain vps35, stronger effect = lower value 0.975 | S. cerevisiae deletion strains, locus YJL164C, strain tpk1, stronger effect = lower value 1.01 | S. cerevisiae deletion strains, locus YJL166W, strain qcr8, stronger effect = lower value 0.995 | S. cerevisiae deletion strains, locus YJL168C, strain set2, stronger effect = lower value 1.02 | S. cerevisiae deletion strains, locus YJL187C, strain SWE1 (second series), stronger effect = lower value 0.989 | S. cerevisiae deletion strains, locus YJL187C, strain SWE1, stronger effect = lower value 0.992 | S. cerevisiae deletion strains, locus YJR043C, strain POL32, stronger effect = lower value 1 | S. cerevisiae deletion strains, locus YKL009W, strain mrt4, stronger effect = lower value 0.999 | S. cerevisiae deletion strains, locus YKL068W, stronger effect = lower value 1 | S. cerevisiae deletion strains, locus YKL085W, strain MDH1 (second series), stronger effect = lower value 1.01 | S. cerevisiae deletion strains, locus YKL085W, strain MDH1, stronger effect = lower value 1.01 | S. cerevisiae deletion strains, locus YKL160W, strain elf1, stronger effect = lower value 1.04 | S. cerevisiae deletion strains, locus YKL190W, strain CNB1, stronger effect = lower value 0.998 | S. cerevisiae deletion strains, locus YKR001C, strain vps1, stronger effect = lower value 1.01 | S. cerevisiae deletion strains, locus YKR026C, strain gcn3, stronger effect = lower value 0.977 | S. cerevisiae deletion strains, locus YKR091W, strain srl3, stronger effect = lower value 0.99 | S. cerevisiae deletion strains, locus YLL001W, strain dnm1, stronger effect = lower value 1.02 | S. cerevisiae deletion strains, locus YLL026W, stronger effect = lower value 1 | S. cerevisiae deletion strains, locus YLL041C, strain sdh2, stronger effect = lower value 0.997 | S. cerevisiae deletion strains, locus YLR027C, strain aat2, stronger effect = lower value 1 | S. cerevisiae deletion strains, locus YLR039C, strain RIC1, stronger effect = lower value 1.01 | S. cerevisiae deletion strains, locus YLR058C, strain SHM2, stronger effect = lower value 1.01 | S. cerevisiae deletion strains, locus YLR102C, strain apc9, stronger effect = lower value 1.01 | S. cerevisiae deletion strains, locus YLR221C, strain rsa3, stronger effect = lower value 1.01 | S. cerevisiae deletion strains, locus YLR258W, strain gsy2, stronger effect = lower value 0.985 | S. cerevisiae deletion strains, locus YLR262C, strain YPT6 (second series), stronger effect = lower value 0.99 | S. cerevisiae deletion strains, locus YLR262C, strain YPT6, stronger effect = lower value 1 | S. cerevisiae deletion strains, locus YLR268W, strain sec22, stronger effect = lower value 1 | S. cerevisiae deletion strains, locus YLR320W, strain mms22, stronger effect = lower value 0.999 | S. cerevisiae deletion strains, locus YLR330W, strain CHS5, stronger effect = lower value 1.01 | S. cerevisiae deletion strains, locus YLR342W, strain FKS1 (second series), stronger effect = lower value 1.07 | S. cerevisiae deletion strains, locus YLR342W, strain FKS1, stronger effect = lower value 0.979 | S. cerevisiae deletion strains, locus YLR357W, strain rsc2, stronger effect = lower value 0.991 | S. cerevisiae deletion strains, locus YLR370C, strain arc18, stronger effect = lower value 0.992 | S. cerevisiae deletion strains, locus YLR371W, strain rom2, stronger effect = lower value 1.01 | S. cerevisiae deletion strains, locus YLR384C, strain iki3, stronger effect = lower value 0.979 | S. cerevisiae deletion strains, locus YLR418C, strain cdc73, stronger effect = lower value 1.02 | S. cerevisiae deletion strains, locus YML016C, strain PPZ1, stronger effect = lower value 0.998 | S. cerevisiae deletion strains, locus YML032C, strain rad52, stronger effect = lower value 0.995 | S. cerevisiae deletion strains, locus YML120C, strain ndi1, stronger effect = lower value 0.985 | S. cerevisiae deletion strains, locus YML124C, strain tub3, stronger effect = lower value 1.01 | S. cerevisiae deletion strains, locus YMR058W, strain fet3, stronger effect = lower value 0.989 | S. cerevisiae deletion strains, locus YMR078C, strain ctf18, stronger effect = lower value 1.01 | S. cerevisiae deletion strains, locus YMR125W, strain sto1, stronger effect = lower value 0.959 | S. cerevisiae deletion strains, locus YMR129W, stronger effect = lower value 0.995 | S. cerevisiae deletion strains, locus YMR205C, strain PFK2, stronger effect = lower value 0.969 | S. cerevisiae deletion strains, locus YMR223W, strain ubp8, stronger effect = lower value 1.03 | S. cerevisiae deletion strains, locus YMR231W, strain pep5, stronger effect = lower value 0.976 | S. cerevisiae deletion strains, locus YMR307W, strain GAS1, stronger effect = lower value 0.996 | S. cerevisiae deletion strains, locus YNL067W, strain RPL9B, stronger effect = lower value 0.987 | S. cerevisiae deletion strains, locus YNL071W, strain lat1, stronger effect = lower value 0.984 | S. cerevisiae deletion strains, locus YNL209W, strain ssb2, stronger effect = lower value 0.979 | S. cerevisiae deletion strains, locus YNL233W, strain BNI4, stronger effect = lower value 0.984 | S. cerevisiae deletion strains, locus YNL248C, strain rpa49, stronger effect = lower value 1.01 | S. cerevisiae deletion strains, locus YNL250W, strain rad50, stronger effect = lower value 1.04 | S. cerevisiae deletion strains, locus YNL271C, strain bni1, stronger effect = lower value 1.01 | S. cerevisiae deletion strains, locus YNL298W, strain CLA4, stronger effect = lower value 1.01 | S. cerevisiae deletion strains, locus YNL307C, strain MCK1, stronger effect = lower value 1.02 | S. cerevisiae deletion strains, locus YNL322C, strain KRE1 (second series), stronger effect = lower value 0.989 | S. cerevisiae deletion strains, locus YNR049C, strain mso1, stronger effect = lower value 0.975 | S. cerevisiae deletion strains, locus YNR052C, strain pop2, stronger effect = lower value 1.01 | S. cerevisiae deletion strains, locus YOL006C, strain TOP1, stronger effect = lower value 0.961 | S. cerevisiae deletion strains, locus YOL012C, strain htz1 1.01 | S. cerevisiae deletion strains, locus YOL147C, strain pex11, stronger effect = lower value 1.01 | S. cerevisiae deletion strains, locus YOR001W, strain rrp6, stronger effect = lower value 1.01 | S. cerevisiae deletion strains, locus YOR061W, strain CKA2, stronger effect = lower value 1.01 | S. cerevisiae deletion strains, locus YOR069W, strain VPS5, stronger effect = lower value 1 | S. cerevisiae deletion strains, locus YOR070C, strain gyp1, stronger effect = lower value 0.986 | S. cerevisiae deletion strains, locus YOR080W, strain dia2, stronger effect = lower value 0.987 | S. cerevisiae deletion strains, locus YOR083W, strain WHI5, stronger effect = lower value 1.05 | S. cerevisiae deletion strains, locus YOR106W, strain vam3, stronger effect = lower value 1.01 | S. cerevisiae deletion strains, locus YOR136W, strain idh2, stronger effect = lower value 1 | S. cerevisiae deletion strains, locus YOR144C, strain elg1, stronger effect = lower value 1 | S. cerevisiae deletion strains, locus YOR184W, strain ser1, stronger effect = lower value 1.03 | S. cerevisiae deletion strains, locus YOR265W, strain rbl2, stronger effect = lower value 0.997 | S. cerevisiae deletion strains, locus YOR270C, strain vph1, stronger effect = lower value 0.973 | S. cerevisiae deletion strains, locus YOR290C, strain snf2, stronger effect = lower value 0.919 | S. cerevisiae deletion strains, locus YOR316C, strain cot1, stronger effect = lower value 1.01 | S. cerevisiae deletion strains, locus YPL051W, strain arl3, stronger effect = lower value 1.01 | S. cerevisiae deletion strains, locus YPL055C, strain LGE1, stronger effect = lower value 0.93 | S. cerevisiae deletion strains, locus YPL078C, strain atp4, stronger effect = lower value 1.01 | S. cerevisiae deletion strains, locus YPL106C, strain sse1, stronger effect = lower value 0.978 | S. cerevisiae deletion strains, locus YPL240C, strain hsp82, stronger effect = lower value 0.994 | S. cerevisiae deletion strains, locus YPR119W, strain clb2, stronger effect = lower value 1.01 | S. cerevisiae deletion strains, locus YPR141C, strain kar3, stronger effect = lower value 1 | S. cerevisiae deletion strains, locus YPR163C, strain tif3, stronger effect = lower value 1.02 | S. cerevisiae deletion strains, locus YPR167C, strain met16, stronger effect = lower value 1.01 | S. cerevisiae deletion strains, strain wtn01, stronger effect = lower value 1.01 | S. cerevisiae strains, strain wild type, stronger effect = lower value 1.01
